Compounds with a hit are over-represented: about 4.6% of the library has one in this group of screens.
DAX1 inh-1: DAX1 (NR0B1) inhibitors, primary screen, cell-based, HEK293, Gal4-DAX1, luciferase luminescence | 340,000 tested, 0.99% active | AID 504766, 2011 | HEK293 Gal4-DAX1 luciferase reporter | inhibition, % at 6.75 µM | Nuclear receptor subfamily 0 group B member 1 (Homo sapiens), P51843;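 active = inhibition above the mean over all tested compounds plus 3 SD, cut at about 4.2% in these data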;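 note: 0% = DAX1-transfected cells with DMSO and 100% = empty-vector control cells with DMSO; inhibition shows as a rise in luminescence from relieved DAX1 repression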
hgDAF12 agonist: H. glycines DAF-12 receptor agonists, primary screen, cell-based, luminescence, HEK293, GAL4 fusion, UAS-luciferase. Nuclear hormone receptor DAF-12 (Heterodera glycines), GAL4 fusion. HEK293 GAL4-hgDAF12 UAS-luciferase reporter, agonist luminescence; normalized to butyrate control. activation, % at 6.8 µM. 370,000 tested, 1.8% active;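 active = activation above a cutoff set at the mean of all screened compounds plus 3 SD, cut at about 10% in these data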;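 note: 0% = DMSO wells and 100% = sodium butyrate wells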
ssDAF-12 act: S. stercoralis DAF-12 nuclear receptor activators, primary screen, cell-based, luminescence, HEK293, GRIP1 co-expression, lit1-tk-luc; 370,000 tested, 1% active; HEK293 ssDAF-12/GRIP1 lit1-tk-luc reporter; % of 3 µM dafachronic acid response; AID 652126, 2013; activation, % at 6.8 µM;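 active = activation above the mean over all tested compounds plus 3 SD, cut at about 0.9% in these data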;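 note: 0% = DMSO-only wells and 100% = 3 µM delta7-dafachronic acid wells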
Wee1 stabilizer: Wee1 degradation inhibitors, primary screen, cell-based, HeLa, Wee1K328M-luciferase, luminescence; reporter increase, % at 5 µM; Wee1-like protein kinase (Homo sapiens), P30291; HeLa Luc-Wee1K328M stability; 100% = proteasome inhibitor MG132 effect; 220,000 tested, 1.2% active;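 active = activation above the mean of all tested compounds plus 3 SD, set per screening run, cut at about 8.8% in these data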;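 note: cells exposed to compound for 20 h before luminescence read; 0% = DMSO alone and 100% = MG132 at 30 µM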
hcDAF-12 act: H. contortus DAF-12 nuclear receptor activators, primary screen, cell-based, luminescence, HEK293, lit1-tk-luc reporter. 370,000 tested, 1.4% active. activation, % at 6.8 µM. HEK293 hcDAF-12 lit1-tk-luc reporter; 0% DMSO, 100% Δ7-dafachronic acid. AID 652067, 2013;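 active = activation above the mean of all tested compounds plus 3 SD, cut at about 5.5% in these data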;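 note: 100% = response to 3 µM Δ7-dafachronic acid high control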
DAX1 inh-2: DAX1 (NR0B1) inhibitors on StAR promoter, primary screen, cell-based, luminescence, SF-1 (NR5A1), full-length DAX-1; HEK293T StAR-luciferase reporter, SF-1/DAX-1 repression relief; 370,000 tested, 1.1% active; inhibition, % at 6.8 µM;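 active = inhibition above the mean over all tested compounds plus 3 SD, cut at about 3.6% in these data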;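 note: 0% = DAX-1 cells with DMSO and 100% = cells lacking DAX-1 with DMSO; higher inhibition means more luminescence from relief of DAX-1 repression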
* = called active by the depositor.

Screening O=C(c1cc2ccccc2[nH]1)N1O[C@@H]2C=C[C@H]1C2 returned DAX1 inh-1 2, hgDAF12 agonist 7, ssDAF-12 act 0, hcDAF-12 act 6.2* and DAX1 inh-2 2.
O=C(COc1ccc(Br)cc1F)Nc1nnc(C2CC2)s1 was read as DAX1 inh-1 0, hgDAF12 agonist 0, ssDAF-12 act -2, hcDAF-12 act 0 and DAX1 inh-2 0.
For Cc1cc(Cl)ccc1NC(=S)NCc1ccccc1 the results were DAX1 inh-1 0, hgDAF12 agonist 0, ssDAF-12 act -1, Wee1 stabilizer -2, hcDAF-12 act -1 and DAX1 inh-2 0.
COc1cc(OC)c(NC(=O)c2cccc(F)c2)cc1Cl was read as DAX1 inh-1 -1, hgDAF12 agonist -2, ssDAF-12 act 1.2*, Wee1 stabilizer 2, hcDAF-12 act 5 and DAX1 inh-2 0.
CCN1CCN(c2ncnc3c2cnn3-c2ccc(Cl)cc2)CC1 was read as DAX1 inh-1 2, hgDAF12 agonist 12*, ssDAF-12 act 0, hcDAF-12 act 1 and DAX1 inh-2 2.
`CCCC/C=C1/[C@H](CC)N(C)C2=N[C@@H](c3ccccc3)CC(=O)N21` gave hgDAF12 agonist 1, ssDAF-12 act -2 and hcDAF-12 act 0.
c1ccc(-c2noc(COc3ccc4c(c3)OCO4)n2)cc1 was read as DAX1 inh-1 4, hgDAF12 agonist 7, ssDAF-12 act -1, Wee1 stabilizer 1, hcDAF-12 act 2 and DAX1 inh-2 1.
`Cc1ccc2nc(-c3ccncc3)c(NC3CCCC3)n2c1` gave DAX1 inh-1 5.0*, hgDAF12 agonist 1, ssDAF-12 act -1, Wee1 stabilizer -5, hcDAF-12 act -1 and DAX1 inh-2 -1.
`N#C/C(=C/c1ccc(N2CCCCCC2)o1)c1ccc(Cl)cc1` gave DAX1 inh-1 -1 and Wee1 stabilizer 3.
Screening O=C1C(C=NCc2ccncc2)=C(O)c2ccccc21 returned DAX1 inh-1 1, hgDAF12 agonist 5, ssDAF-12 act -1, Wee1 stabilizer 7, hcDAF-12 act 2 and DAX1 inh-2 3.
`C[C@H]1CN([C@@H](C)CO)C(=O)CCCn2cc(nn2)CO[C@@H]1CN(C)C(=O)Nc1ccc(-c2cccs2)cc1` gave hgDAF12 agonist 0, ssDAF-12 act -1, hcDAF-12 act -1 and DAX1 inh-2 0.
Screening CC(=O)CC(=O)Nc1nc(C)cc(C)n1 returned DAX1 inh-1 1, hgDAF12 agonist 1, ssDAF-12 act -1, Wee1 stabilizer 0, hcDAF-12 act -1 and DAX1 inh-2 0.
`Cc1c(OCC(=O)N[C@@H](Cc2ccccc2)C(=O)O)ccc2c1oc(=O)c1ccccc12` gave DAX1 inh-1 4.5*, hgDAF12 agonist -2, ssDAF-12 act -1, hcDAF-12 act 0 and DAX1 inh-2 0.
Screening COc1ccc(Nc2cc(Nc3ccccc3)ncn2)cc1 returned DAX1 inh-1 1, hgDAF12 agonist 6, ssDAF-12 act 0, hcDAF-12 act 6.0* and DAX1 inh-2 1.
For O=C1CCc2cc(S(=O)(=O)NC(Cc3ccccc3)C(=O)NCCC3=CCCCC3)ccc2N1 (centres undefined) the results were DAX1 inh-1 4.3*, hgDAF12 agonist 0, ssDAF-12 act -2, Wee1 stabilizer 1, hcDAF-12 act -2 and DAX1 inh-2 -1.

Source: PubChem (The Scripps Research Institute Molecular Screening Center)
